Measured values: PubChem BioAssay (NCI)
This is part of a sample that, as a whole, favours compounds with a hit. Of some 83,000 tested, about 20% had one in any assay.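 48-hour exposure, single concentration, 96-well plates; percent growth endpoint where 0 means no net growth. Active: below 10.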 A number with no mark means an inactive call. Calls of active or inactive are those of the source.

Each molecule was assayed on NCI-H226 lung (assay: NCI-60 one-dose screen, 48 h (100 = growth as untreated, 0 = no growth, -100 = all killed)). Settings: 10 µM unless noted.
Procedure: Growth inhibition of the NCI-H226 human Non-Small Cell Lung tumor cell line is measured as a screen for anti-cancer activity. Cells are grown in 96 well plates and exposed to the test compound for 48 hours. Compounds are tested at a single concentration, which is 10^-5 M for most compounds. The reported endpoint is percent growth (GI% or GIPRCNT), where numbers from 0 - 100% represent growth inhibition, and numbers from -100% - 0 represent cell death. For example, a value of 40 represents 60% growth inhibition. A value of 0 means no net growth occurred over the course of the experiment. A value of -40 indicates 40% of cells at the beginning of the experiment died by the end of the experiment. A value of -100 means all cells are dead at the end of the experiment.
NCI-60 Human Tumor Cell Lines Screen was performed using the standard one-dose NCI protocol, which is described in more detail at https://dtp.cancer.gov/discovery_development/nci-60/default.htm.
Compounds with GIPRCNT values below 10 were considered active. Activity score was based on GIPRCNT using the following formula: […]
Score is 0 for GIPRCNT values of 100 or above, 50 for GIPRCNT values of 0, and 100 for GIPRCNT values of -100.

Compared with `COc1ccc(C2CC(c3ccccc3)=Nc3ccccc3S2)cc1` (stereo not given), `c1ccc(-c2ccc3ccccc3c2)cc1` is lower in growth: 98.2% for the first, 80.4% for the second.

Compared with `OCCc1ccc(Cl)cc1`, `O=C(c1ccc(Cl)cc1)N1CCCCC1` is lower in growth: 99.9% for the first, 95.4% for the second.

First: CCOC(OCC)C(=O)c1ccccc1
Second: CCNC(=O)OCCc1c2ccccc2nc2ccccc12
The growth of the first is lower: 98.9% for the first, 106% for the second.

Compared with `CC(=O)Nc1ncc(S(=O)(=O)c2ccc([N+](=O)[O-])cc2)s1`, `Cc1ccc(N2C(=O)c3cccc4c(N)c(S(=O)(=O)O)cc(c34)C2=O)cc1` is lower in growth: 105% for the first, 89.7% for the second.

Compared with `CCOC(=O)c1ccc(NC(C)=O)o1`, `CCOC(=O)/C(C)=C\c1ccc(OC)c(OC)c1` is higher in growth: 95% for the first, 100% for the second.

First: O=c1cc(Cl)nc2ccccn12
Second: COc1ccc2c(c1)Nc1ccccc1S2
The growth of the first is lower: 106% for the first, 108% for the second.

Compared with `C=CC(=O)OC1CCC(C(C)(C)CC)CC1` (stereo not given), `C=C1C(=O)C2CCC1C2` (stereo not given) is lower in growth: 106% for the first, 99.8% for the second.

First: c1ccc2[nH]c(Cc3nc4ccccc4[nH]3)nc2c1
Second: Oc1cc2ccccc2c(-c2c(O)c(O)cc3ccccc23)c1O
The growth of the first is higher: 112% for the first, 39.6% for the second.

Compared with `O=C(c1ccccc1)c1ccc(-c2ccc(O)cc2)cc1`, `Cc1c(Cl)cccc1NC(=S)NC(=O)c1ccccc1` is higher in growth: 89.3% for the first, 90.8% for the second.

Compared with `O=C(Nc1cccc(Cl)c1)c1ccc(Cl)cc1Cl`, `N#Cc1ccc(OC(=O)Nc2c(Cl)cc(Cl)cc2Cl)cc1` is higher in growth: 94.7% for the first, 107% for the second.

First: Oc1cc(O)c2c(c1)O[C@H](c1ccc(O)c(O)c1)[C@@H](O)C2
Second: Cc1cc(CO)c(O)c(CO)c1
The growth of the first is lower: 96.6% for the first, 115% for the second.

First: CC(CO)(CO)C(=O)O
Second: O=C1C=C[C@H](O)[C@@]2(CO)O[C@@H]12
The growth of the first is higher: 96.8% for the first, 71.3% for the second.

Going from `NNc1ncnc2nc[nH]c12` to `NNc1ncnc2c1ncn2C1OC(CO)C(O)C1O` (stereo not given), the growth rises from 47.9% to 55.8%.

First: S=CN1CCCCC1
Second: N#CC1(O)CCCCC1
The growth of the first is lower: 98.1% for the first, 100% for the second.

Going from `COc1ccc(Br)c(C=O)c1` to `COc1ccc(Br)c2c1C(=O)CC2`, the growth rises from 84.5% to 100%.

First: OCc1cccnc1
Second: CC(=O)N(C(C)=O)c1ccc(C)cc1
The growth of the first is higher: 103% for the first, 96.2% for the second.

First: CC1(C)C2CCC1(C)C1(C2)OCCS1 (stereo not given)
Second: Cc1ccc(NC(=S)N2CCOCC2)cc1C
The growth of the first is higher: 92.7% for the first, 92.4% for the second.

Compared with `CCCCCCCCCCCCSC1=C(Cl)C(=O)C(OC)=C(OC)C1=O`, `CC(C)N(CCCC#N)C(C)C` is higher in growth: 74.6% for the first, 114% for the second.

Compared with `Nc1ccc(F)cc1F`, `COc1ccc(-c2csc(NC(=O)Nc3nc(-c4ccc(OC)cc4)cs3)n2)cc1` is lower in growth: 94.8% for the first, 70.6% for the second.

`O=C1NCC2CCCC1C2` (stereo not given) was tested, and the growth was 104%.

For `CCN(CC)c1ccc2nc3ccc(N=Nc4ccc(N(C)C)cc4)cc3[n+](-c3ccccc3)c2c1`, the growth was -36.9% (active).
